Reference: ChEMBL document CHEMBL1201862, “PubChem BioAssay data set” (2004)
In all, about 58,000 sequences went through this assay and about 4,600 (7.9%) were called active. No stated cut-off is given here; in the data, active = GI50 up to about 1.1 µM and inactive = higher. The list comes from a sample in which actives are over-represented; it also holds similar and randomly drawn sequences. Potency and affinity values are given separately.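 Method: 48-hour compound exposure of cells in 96-well plates, five concentrations, linear interpolation of endpoints. Here, GI50 denotes the concentration required for 50% inhibition of growth.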

test system: SW-620; assay: NCI tumour cell line growth inhibition, 48 h

Row | Substance | GI50 [nM]
1 | [Bis(aminomethyl)dimethylsilane]dichloroplatinum (II), CHEMBL2146201 | 4860
2 | [Bis(aminomethyl)diethylsilane]tetrachloroplatinum(IV), CHEMBL2146203 | 483
3 | [Bis(aminomethyl)pentamethylenesilane]dichloropaltinum(II), CHEMBL2146202 | 6700
4 | [Bis(aminomethyl)dimethylsilane]tetrachloroplatinum(IV), CHEMBL2146190 | 1890
5 | [Bis(aminomethyl)pentamethylenesilane]tetrachloropaltinum(IV), CHEMBL2146204 | 1060
6 | [Bis(aminomethyl)ethylmethylsilane]tetrachloroplatinum(IV), CHEMBL2146192 | 1020
7 | cis-Bis[[(trimethylsilyl)methyl]amino]tetrachloroplatinum(IV), CHEMBL2146191 | 2400
8 | [Bis(aminomethyl)tetramethylenesilane]tetrachloropaltinum(IV), CHEMBL2146189 | 1490
9 | CISPLATIN, CHEMBL11359 | 3870
10 | mu-(1,7-nanodiamine-N,N')bis-(cis-aminedichloroplatimum (II)), CHEMBL2146215 | 32100
11 | [Bis(aminomethyl)tetramethylenesilane]dichloropaltinum(II), CHEMBL2146205 | 5160
